Measurements published in PubChem BioAssay (NCI).
About 83,000 compounds went through this panel and 20% of them were active in at least one assay; those are over-represented in the sample as a whole.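 Cells were grown in 96-well plates and exposed to the test compound at a single concentration for 48 hours; results are reported as percent growth, with values below 10 considered active.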 Calls of active or inactive are those of the source.

test system: MDA-MB-468 breast; test: NCI-60 one-dose screen, 48 h (100 = growth as untreated, 0 = no growth, -100 = all killed); settings: 10 µM unless noted

Row | SMILES | growth
1 | COc1ccc2nc3cc(Cl)ccc3c(N)c2c1 | -88.9% (active)
2 | O=C(Nc1cccc(-n2ccc3c(NC(=O)c4ccccc4)nccc32)c1)c1cccc(C(F)(F)F)c1 | -2% (active)
3 | C1=CC2=CC=C3C=CC=C4C(c5nc6c7ccccc7c7ccccc7c6[nH]5)=CC(=C1)C2C34 (stereo not given) | 21.9% (inactive)
4 | COc1ccc(/C(=C(\c2ccccc2)[N+](=O)[O-])c2ccc(OCCN3CCCC3)cc2)cc1 | 68.1% (inactive)
5 | CSc1nc(N)c(N=Nc2ccc(S(=O)(=O)Nc3nnc(C)s3)cc2)c(=O)[nH]1 | 93.4% (inactive)
6 | OCC(O)C(O)C(O)C(O)/C=N/O (stereo not given) | 99.5% (inactive)
7 | O=c1ccccc(-c2ccc(-c3ccco3)cc2)c1O | 12.1% (inactive)
8 | Cc1cccc(C)c1N1C(c2ccccc2)=NNC12C=CC(=O)c1c(O)cccc12 (stereo not given) | 85.1% (inactive)
9 | N#C/C(=C\c1ccc2c(c1)OCO2)n1nnc2ccccc21 | -1.9% (active)
10 | Cc1ccc(Nc2cc(=S)nc(N)[nH]2)cc1C | 84.8% (inactive)
11 | CC(=O)N1N=C(c2ccc(Nc3ccnc4cc(Cl)ccc34)cc2)CC1c1ccc(Cl)cc1 (stereo not given) | 24.3% (inactive)
12 | COc1cc(-c2csc(NC(=O)c3cc(-n4cnc(C)c4)cc(C(F)(F)F)c3)n2)cc(OC)c1OC | 78.4% (inactive)
13 | Nc1cccc2c1CN(C1CCC(=O)NC1=O)C2=O (stereo not given) | 84% (inactive)
14 | C#CCN1C(=O)/C(=c2\sc3n(c2=O)NC2C(N=3)N(CC)C(=O)N2CC)c2ccccc21 (stereo not given) | 10.8% (inactive)
15 | CCOC(=O)c1ccc(N/C=C/C(=O)c2ccccc2)cc1 | 98.9% (inactive)
